Consider 36 molecules from PubChem BioAssay (EPA / NIEHS).

A word on the AC50: it is the concentration giving half of the maximal activity seen.

The source made the active and inactive calls. How the source made its calls: active means hit-call score of the fitted dose curve at least 0.9, where 1 is the maximum; inactive means score below 0.9.

Read-out in this assay: Interleukin 6 (IL6), IL6 (gene 3569)
In words: BSK_BT_xIL6: BioMAP Diversity Plus: BT Assay for Interleukin 6 (IL6) Biomarker Activity (AID 2284228). Conditions: primary human B cells with PBMC. On the procedure:
BSK_BT is a cell-based, multiplexed-readout assay that uses B cell and peripheral blood mononuclear cells, a human vascular primary cell co-culture, with measurements taken at 24 hours after chemical dosing in a microplate: 96-well plate.BSK_BT_xIL6 is an assay component measured in the BSK_BT assay. It measures secreted IL-6 related to regulation of gene expression using LumineX xMAP technology.Data from the assay component BSK_BT_xIL6 was analyzed at the endpoint, BSK_BT_xIL6, in the positive analysis fitting direction relative to DMSO as the negative control and baseline of activity. Using a type of cytokine quantitation reporter, gain or loss-of-signal activity can be used to understand protein changes. To generalize the intended target to other relatable targets, this assay endpoint is annotated to the 'cytokine' intended target family, where the subfamily is 'interleukins'.
The levels of cell surface (or secreted, indicated by the prefix "s") biomarker endpoints were measured by ELISA. Overt cytotoxicity to cells in confluent adherent cultures (all systems other than the BT system) was assessed by measuring total protein levels using sulforhodamine B (SRB) staining in parallel cultures at the time of biomarker measurements, indicated as SRB endpoints. For proliferation assays for adherent cell types, individual cell types are cultured at sub-confluence and relative cell numbers quantified by SRB staining at time points optimized for each system (48 h: 3C and CASM3C systems; 72 h: BT and HDF3CGF systems; 96 h: SAg system). SRB was performed by staining cells with 0.1% SRB after fixation with 10% TCA and reading wells at 560 nm.Viability and proliferation of PBMC (T cells) was quantified by Alamar Blue reduction for the SAg and BT systems. For PBMC viability (referred to as PBMC Cytotoxicity within the assay endpoint names), cells were plated (75,000/well in a 96-well plate) and then chemical samples added for 1 h before addition of activators, SEB and TSST-1 (20 ng/mL final concentration each). Cells were incubated for 90 h. Then, Alamar Blue (20 uL/well) (Invitrogen, Cat DAL1100) was added for 6 h, and the plates were read with a fluorescence microplate reader at 546/580 nm (excitation/emission). For PBMC proliferation, cells were plated and activated as above but incubated for only 16 h prior to addition of Alamar Blue. Plates were read after 6 h.
On to `NC(=S)Nc1ccccc1`, for which the outcome was inactive.

`CCOP(=S)(OCC)SCCS(=O)(=O)CC`: the result was inactive.

As to `ClC1=C(Cl)[C@]2(Cl)[C@H]3[C@H]([C@H]4C=C[C@H]3C4)[C@@]1(Cl)C2(Cl)Cl`, the concentration at half-maximal activity (AC50) is 20 µM (active).

As to `O=S(=O)(c1ccc(Cl)cc1)c1ccc(Cl)cc1`, the outcome was inactive.

`CC(C)CCCCCCOC(=O)c1ccccc1C(=O)OCCCCCCC(C)C`: the result was inactive.

On to `CCSC(C)CC1CC(=O)C(C(CC)=NOC/C=C/Cl)=C(O)C1` (stereo unspecified), for which the result was inactive.

`CCOP(=S)(OCC)Oc1ccc(S(C)=O)cc1` (stereo unspecified): the result was inactive.

With `ClC(Cl)=C(Cl)C(Cl)=C(Cl)Cl`, the concentration at half-maximal activity (AC50) is 11.8 µM (active).

Take `COP(=S)(OC)Oc1ccc(Sc2ccc(OP(=S)(OC)OC)cc2)cc1`: the result was inactive.

With `O=C(O)C(F)(F)C(F)(F)C(F)(F)C(F)(F)C(F)(F)C(F)(F)F`, the outcome was inactive.

In the case of `COC(=O)c1sccc1S(=O)(=O)NC(=O)Nc1nc(C)nc(OC)n1`, the outcome was inactive.

`O=C(O)CCC(F)(C(F)(F)F)C(F)(F)F`: the outcome was inactive.

For `CCNc1nc(NC(C)(C)C)nc(SC)n1`, the outcome was inactive.

For the molecule `O=C(OC1CCCCC1)c1ccccc1C(=O)OC1CCCCC1`, the half-maximal activity concentration (AC50) was 28.3 µM (active).

Consider `O=Cc1cccc(Oc2ccccc2)c1`, for which the AC50 was 5.07 µM (active).

Turning to `BrCCBr`, the result was inactive.

Regarding `COP(=S)(OC)Oc1ccc(S(=O)(=O)N(C)C)cc1`, the outcome was inactive.

Turning to `COP(=S)(OC)Oc1cc(Cl)c(Cl)cc1Cl`, the outcome was inactive.

As to `CCCCC(CC)CO[N+](=O)[O-]` (stereo unspecified), the result was inactive.

On to `Nc1ccc(-c2ccc(N)c(Cl)c2)cc1Cl`, for which the result was inactive.

As to `Oc1c(I)cc(I)cc1I`, the result was inactive.

Take `O=[N+]([O-])c1ccc2c3c(cccc13)CC2`: the half-maximal activity concentration (AC50) was 20 µM (active).

As for `CC1(C)Cc2cccc(O)c2O1`, the result was inactive.

With `CCCCCCCCC(=O)NCc1ccc(O)c(OC)c1`, the outcome was inactive.

Consider `CCOC(=O)/C=C(C)/C=C/C[C@@H](C)CCCC(C)C`, for which the AC50 was 20.8 µM (active).

`CC(=O)C(Cl)C(=O)N(C)C` (stereo unspecified): the half-maximal activity concentration (AC50) was 27.9 µM (active).

In the case of `C(=NC1CCCCC1)=NC1CCCCC1`, the concentration at half-maximal activity (AC50) was 9.07 µM (active).

On to `COP(=S)(OC)Oc1c(Cl)cc(C)cc1Cl`, for which the result was inactive.

In the case of `Oc1ccc(-c2ccccc2)cc1`, the result was inactive.

In the case of `O=C(O)C(F)(F)C(F)(F)C(F)(F)C(F)(F)C(F)(F)C(F)(F)C(F)(F)C(F)(F)C(F)(F)C(F)(F)F`, the outcome was inactive.

With `COc1cc(OC)nc(NC(=O)NS(=O)(=O)c2ncccc2C(=O)N(C)C)n1`, the outcome was inactive.

With `CC(C)c1ccc(CO)cc1`, the result was inactive.

Consider `Nc1cccc2ccccc12`, for which the outcome was inactive.

For `COC[C@H](C)N(C(=O)CCl)c1c(C)csc1C`, the outcome was inactive.

`OCc1ccco1`: the outcome was inactive.

As for `Nc1ncc([N+](=O)[O-])s1`, the outcome was inactive.
